Our source for the outcome and AC50 values is PubChem BioAssay (EPA / NIEHS).

Read-out in experiment [1]: Human Leukocyte Antigen - DR isotype (HLADR), HLA-DRA (gene 3122)
The experiment is described as follows: BSK_3C_HLADR: BioMAP Diversity Plus: 3C Assay for Human Leukocyte Antigen - DR isotype (HLADR) Biomarker Activity (AID 2283019).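 On outcome: ELISA of cell-surface HLA-DR on HUVEC 24 h after dosing.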 The following applies: primary human endothelial cells (HUVEC); actives raise or lower the signal. The method in brief:
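Primary human umbilical vein endothelial cells (3C system) were dosed with compound and cell-surface HLA-DR was quantified by ELISA at 24 h. Activity was fitted bidirectionally against DMSO as negative control and baseline.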

Read-out in experiment [2]: Interleukin-8 (IL8), CXCL8 (gene 3576)
Briefly: BSK_3C_IL8: BioMAP Diversity Plus: 3C Assay for Interleukin-8 (IL8) Biomarker Activity (AID 2283020). The following applies: primary human endothelial cells (HUVEC); actives raise or lower the signal. The procedure, abridged:
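Primary human umbilical vein endothelial cells were dosed for 24 h. IL-8 was quantified by ELISA and fitted bidirectionally against DMSO. Cytotoxicity was assessed in parallel cultures by SRB staining at 560 nm.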

Read-out in experiment [3]: Monokine induced gamma interferon (MIG), CXCL9 (gene 4283)
Briefly: BSK_3C_MIG: BioMAP Diversity Plus: 3C Assay for Monokine induced gamma interferon (MIG) Biomarker Activity (AID 2283021).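 On AC50: MIG protein level measured by immunoassay in the treated endothelial cultures.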 Conditions: primary human endothelial cells (HUVEC); actives raise or lower the signal. The procedure, abridged: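 HUVEC primary endothelial cultures dosed with chemical; MIG quantified by ELISA at 24 h. Data fitted bidirectionally against DMSO control, with parallel SRB total-protein staining for cytotoxicity.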

Experiment [4] is described as follows: BSK_3C_SRB: Viability Assessment in the BioMAP Diversity Plus: 3C Assay (AID 2283023).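 Further: fitted both ways against DMSO so a hit may be signal rise or drop.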 Conditions: primary human endothelial cells (HUVEC). The method in brief:
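Primary human umbilical vein endothelial cells in the 3C system were read 24 h after compound dosing. Total protein was stained with 0.1% sulforhodamine B after 10% TCA fixation and read at 560 nm, with bidirectional fitting against DMSO as baseline.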

Read-out in experiment [5]: Matrix Metallopeptidase 1 (MMP1), MMP1 (gene 4312)
The experiment is described as follows: BSK_BE3C_MMP1: BioMAP Diversity Plus: BE3C Assay for Matrix Metallopeptidase 1 (MMP1) Biomarker Activity (AID 2283024). The following applies: primary human bronchial epithelial cells; actives raise or lower the signal. The method in brief: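 Human primary bronchial epithelial cells (BE3C system) dosed for 24 h; MMP-1 quantified by ELISA. Bidirectional fit against DMSO; cytotoxicity tracked in parallel cultures by SRB total-protein staining.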

Read-out in experiment [6]: Pselectin, SELP (gene 6403)
The experiment is described as follows: BSK_4H_Pselectin: BioMAP Diversity Plus: 4H Assay for Pselectin Biomarker Activity (AID 2283026). The following applies: primary human endothelial cells (HUVEC); actives raise or lower the signal. The procedure, abridged:
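Primary human umbilical vein endothelial cells were treated 24 h, and cell-surface P-selectin was then quantified by ELISA. Bidirectional fit versus DMSO; cytotoxicity checked in parallel cultures by SRB total-protein staining.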

A short description of experiment [7]: BSK_4H_SRB: Viability Assessment in the BioMAP Diversity Plus: 4H Assay (AID 2283027).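 Further: cells exposed to compound for 24 h before staining.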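 On AC50: curves fitted both ways versus DMSO so AC50 may be loss or gain.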 The following applies: primary human endothelial cells (HUVEC). The procedure, abridged:
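Human umbilical vein endothelial cells were dosed with chemical and, after 24 h, fixed with 10% TCA, stained with 0.1% sulforhodamine B, and read at 560 nm to give total protein as a cytotoxicity measure. Bidirectional fitting relative to DMSO control.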

Experiment [8] is described as follows: BSK_BE3C_SRB: Viability Assessment in the BioMAP Diversity Plus: BE3C Assay (AID 2283028).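 On AC50: fitted both ways so AC50 may mark signal gain or loss versus DMSO.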 The following applies: primary human bronchial epithelial cells. The method in brief: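 Human primary bronchial epithelial cells were exposed to test chemicals for 24 h. Total protein in parallel cultures was then measured by staining with 0.1% sulforhodamine B after 10% TCA fixation, with absorbance read at 560 nm. Activity was fitted bidirectionally against DMSO.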

Read-out in experiment [9]: Thrombomodulin, THBD (gene 7056)
Briefly: BSK_3C_Thrombomodulin: BioMAP Diversity Plus: 3C Assay for Thrombomodulin Biomarker Activity (AID 2283029). The following applies: primary human endothelial cells (HUVEC); actives raise or lower the signal. The procedure, abridged:
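Human umbilical vein endothelial cells were exposed to chemicals for 24 h; cell-surface thrombomodulin quantified by ELISA, with bidirectional fitting against DMSO baseline.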

Read-out in experiment [10]: Urokinase-type plasminogen activator receptor (uPAR), PLAUR (gene 5329)
Briefly: BSK_4H_uPAR: BioMAP Diversity Plus: 4H Assay for Urokinase-type plasminogen activator receptor (uPAR) Biomarker Activity (AID 2283030). Conditions: primary human endothelial cells (HUVEC); actives raise or lower the signal. The procedure, abridged: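 Primary human umbilical vein endothelial cells were exposed to chemical for 24 h before cell-surface uPAR was quantified by ELISA. Activity was fitted bidirectionally against the DMSO negative control baseline.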

Read-out in experiment [11]: Human Leukocyte Antigen - DR isotype (HLADR), HLA-DRA (gene 3122)
The experiment is described as follows: BSK_BE3C_HLADR: BioMAP Diversity Plus: BE3C Assay for Human Leukocyte Antigen - DR isotype (HLADR) Biomarker Activity (AID 2283032). The following applies: primary human bronchial epithelial cells; actives raise or lower the signal. The method in brief: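 Human primary bronchial epithelial cells (BE3C system) exposed to compound for 24 hours; cell-surface HLA-DR measured by ELISA, fitted bidirectionally relative to DMSO. Total protein by SRB in parallel cultures tracked cytotoxicity.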

Read-out in experiment [12]: Vascular cell adhesion molecule 1 (VCAM1), VCAM1 (gene 7412)
Briefly: BSK_4H_VCAM1: BioMAP Diversity Plus: 4H Assay for Vascular cell adhesion molecule 1 (VCAM1) Biomarker Activity (AID 2283033). Conditions: primary human endothelial cells (HUVEC); actives raise or lower the signal. The method in brief:
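Primary human umbilical vein endothelial cells, 4H stimulation system, treated for 24 h; cell-surface VCAM-1 quantified by ELISA. Bidirectional fitting against DMSO; cytotoxicity tracked by SRB total-protein staining in parallel cultures.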

Read-out in experiment [13]: Interferon-gamma inducible Protein 10 (IP10), CXCL10 (gene 3627)
Briefly: BSK_BE3C_IP10: BioMAP Diversity Plus: BE3C Assay for Interferon-gamma inducible Protein 10 (IP10) Biomarker Activity (AID 2283034). Conditions: primary human bronchial epithelial cells; actives raise or lower the signal. The method in brief: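 Primary human bronchial epithelial cells, with IP-10 measured by ELISA 24 hours after chemical dosing. Bidirectional fit against DMSO; cytotoxicity checked by SRB total protein staining in parallel cultures.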

Read-out in experiment [14]: Monokine induced gamma interferon (MIG), CXCL9 (gene 4283)
The experiment is described as follows: BSK_BE3C_MIG: BioMAP Diversity Plus: BE3C Assay for Monokine induced gamma interferon (MIG) Biomarker Activity (AID 2283035). The following applies: primary human bronchial epithelial cells; actives raise or lower the signal. The procedure, abridged:
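ELISA read-out of MIG in human lung bronchial epithelial primary cultures, 24 h post-dosing. Bidirectional curve fit vs DMSO baseline.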

Read-out in experiment [15]: Transforming growth factor beta 1 (TGFb1), TGFB1 (gene 7040)
The experiment is described as follows: BSK_BE3C_TGFb1: BioMAP Diversity Plus: BE3C Assay for Transforming growth factor beta 1 (TGFb1) Biomarker Activity (AID 2283036). Conditions: primary human bronchial epithelial cells; actives raise or lower the signal. The procedure, abridged:
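Primary human bronchial epithelial cells dosed with chemical; TGF-b1 measured by ELISA 24 h after dosing. Bidirectional curve fitting against DMSO negative control; SRB total-protein staining in parallel cultures gauged cytotoxicity.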

Read-out in experiment [16]: Plasminogen activator inhibitor-1 (PAI1), SERPINE1 (gene 5054)
Briefly: BSK_BE3C_PAI1: BioMAP Diversity Plus: BE3C Assay for Plasminogen activator inhibitor-1 (PAI1) Biomarker Activity (AID 2283037). The following applies: primary human bronchial epithelial cells; actives raise or lower the signal. The method in brief:
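Primary human bronchial epithelial cells (BE3C system) exposed 24 h; PAI-1 quantified by ELISA. Parallel sulforhodamine B staining of total protein flags cytotoxicity. Bidirectional fit versus DMSO.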

Read-out in experiment [17]: urokinase plasminogen activator (uPA), PLAU (gene 5328)
The experiment is described as follows: BSK_BE3C_uPA: BioMAP Diversity Plus: BE3C Assay for urokinase plasminogen activator (uPA) Biomarker Activity (AID 2283038).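 On outcome: uPA protein level quantified by ELISA in cell cultures; uPA read one day after compound addition.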 The following applies: primary human bronchial epithelial cells; actives raise or lower the signal. The procedure, abridged: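 Human primary bronchial epithelial cells were exposed to chemical for 24 h, then uPA levels were measured by ELISA. Responses were fitted bidirectionally against DMSO as negative control and baseline. Parallel SRB staining of total protein gauged overt cytotoxicity.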

Read-out in experiment [18]: Urokinase-type plasminogen activator receptor (uPAR), PLAUR (gene 5329)
The experiment is described as follows: BSK_BE3C_uPAR: BioMAP Diversity Plus: BE3C Assay for Urokinase-type plasminogen activator receptor (uPAR) Biomarker Activity (AID 2283039).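 On outcome: cells exposed to compound for one day before measurement.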 The following applies: primary human bronchial epithelial cells; actives raise or lower the signal. The procedure, abridged:
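Primary human bronchial epithelial cells dosed for 24 h; uPAR quantified by ELISA with bidirectional fitting against DMSO. Overt cytotoxicity assessed in parallel cultures by SRB total-protein staining (0.1% SRB, 560 nm).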

Read-out in experiment [19]: Vascular endothelial growth factor receptor 2 (Homo sapiens) (UniProt P35968)
Briefly: BSK_4H_VEGFRII: BioMAP Diversity Plus: 4H Assay for Vascular endothelial growth factor receptor 2 (VEGFR2) Biomarker Activity (AID 2283031). The following applies: primary human endothelial cells (HUVEC); actives raise or lower the signal. The procedure, abridged: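 Primary human umbilical vein endothelial cells in the BioMAP 4H system were dosed with test chemical, and 24 h later VEGFRII was measured by ELISA. Activity was fitted bidirectionally against DMSO as negative control and baseline.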

A word on the AC50: it is the midpoint of the concentration-response curve, whichever way the signal moves.

Calls of active or inactive are those of the source. How the source made its calls: active means hit-call score of the fitted dose curve at least 0.9, where 1 is the maximum; inactive means score below 0.9.

For `CCCCC(C#N)(Cn1cncn1)c1ccc(Cl)cc1` (stereo not drawn), the outcome in [1], in experiment [2], in experiment [3], in experiment [4], in experiment [5] and in [6] was inactive. In addition, the result in [7], in experiment [8], in [9], in experiment [10], in experiment [11] and in experiment [12] was inactive. Moreover, the result in [13], in experiment [14], in experiment [15], in experiment [16], in [17] and in experiment [18] was inactive.

As to `COC(=O)NS(=O)(=O)c1ccc(N)cc1`, the outcome in experiment [1], in experiment [2], in [3], in [4], in experiment [5] and in experiment [6] was inactive. Moreover, the outcome in experiment [7], in [8], in experiment [9], in experiment [10], in [19] and in experiment [11] was inactive. For the same compound, the outcome in [12], in [13], in [14], in experiment [15], in experiment [16] and in [17] was inactive. In addition, the result in [18] was inactive.

`CCCCOCN(C(=O)CCl)c1c(CC)cccc1CC`: the AC50 in experiment [1] is 31 µM (active); in experiment [2] it was 34.5 µM (active); in [3], 32.9 µM (active); in experiment [4], 28.5 µM (active); in [5], 33.2 µM (active); in experiment [6], 21.9 µM (active). Also, the half-maximal activity concentration (AC50) in [7] was 28.2 µM (active); in experiment [8] it was 31.1 µM (active); in [9], 8.66 µM (active); in experiment [10], 38.8 µM (active); in experiment [11], 29.8 µM (active); in experiment [13] it was 35.5 µM (active). Besides, the AC50 in experiment [14] was 36.5 µM (active); in experiment [15] it was 31.9 µM (active); in [16], 30.7 µM (active); in [17], 31.4 µM (active); in [18], 32.2 µM (active).

As for `N#Cc1c[nH]cc1-c1cccc2c1OC(F)(F)O2`, the half-maximal activity concentration (AC50) in [1] is 20 µM (active); in experiment [2], 8.82 µM (active); in [4], 11.6 µM (active); in [6] it was 11.7 µM (active); in experiment [7], 6.27 µM (active); in experiment [10] it was 14.7 µM (active). Besides, the outcome in [3], in experiment [5], in [8], in [9], in experiment [19] and in experiment [11] was inactive. The result in experiment [13], in [14], in experiment [15], in experiment [16], in experiment [17] and in [18] was inactive.

As for `Nc1c(Cl)c(Cl)nc(C(=O)O)c1Cl`, the outcome in [1], in experiment [2], in experiment [3], in experiment [4], in [5] and in experiment [6] was inactive. Besides, the result in experiment [7], in experiment [8], in [9], in experiment [10], in experiment [11] and in [12] was inactive. In addition, the outcome in experiment [13], in experiment [14], in [15], in experiment [16], in [17] and in experiment [18] was inactive.

Take `Cc1ccc(N=CN(C)C=Nc2ccc(C)cc2C)c(C)c1`: the AC50 in experiment [1] was 33 µM (active); in experiment [2] it was 31.6 µM (active); in experiment [3], 34.5 µM (active); in experiment [4] it was 32.4 µM (active); in [6], 30 µM (active); in [7], 32.3 µM (active). The half-maximal activity concentration (AC50) in experiment [8] was 28.2 µM (active); in [9] it was 20 µM (active); in [10], 37.5 µM (active); in experiment [11], 26.7 µM (active); in experiment [12], 29.5 µM (active); in [13], 30.5 µM (active). The AC50 is 33.3 µM (active) in [14], 34.1 µM (active) in experiment [15], 30.7 µM (active) in experiment [16] and 35.4 µM (active) in [17]. Also, the result in [5] and in [18] was inactive.
